# Measurements published in PubChem BioAssay (Tox21).
# Where “and” joins values, the source holds several entries; their conditions need not be identical. Identical values can stand only once. Records with an inconclusive call do not appear. Where a call stands in place of a potency, no number is given. More than one record can exist for a structure, and the calls need not agree. Calls of active or inactive are those of the source. Unless noted, the call rests on the fitted dose curve.
# Experiments:
# [1] = Nuclear factor erythroid 2-related factor 2/antioxidant responsive element (Nrf2/ARE) small molecule agonists: luciferase reporter gene qHTS assay in human keratinocytes (AID 1919969); further: nearly all actives have a fitted effect of over 35% in size; further: potency means the concentration at half of the fitted maximal effect
# [2] = biological target: Gonadotropin-releasing hormone receptor (Homo sapiens) (UniProt P30968); test: Human gonadotropin-releasing hormone receptor (GnRHR) small molecule agonists, calcium flux assay in GnRHR-HEK293 cells (AID 1920063); further: nearly all actives have a fitted effect of over 35% in size
# Summary of the method: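 Stable human GnRHR HEK293 line. 18 h plating, then calcium dye for 1 h at 37 C. Agonist-mode compound addition from DMSO stocks; fluorescence monitored 3 min.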
# [3] = biological target: KiSS-1 receptor (Homo sapiens) (UniProt Q969F8); test: Human kisspeptin (KISS1R) small molecule agonists, calcium flux assay in KISS1R-HEK293 cells (AID 1920064; active means well fitted activation curve with a large enough effect in the repeat runs)
# Summary of the method: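 After overnight (18 h) culture at 37 C/5% CO2, human KISS1R-HEK293 cells received calcium dye for 1 h, then test compound; emission at 540 nm (excitation 480 nm) was tracked for 3 min.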
# [4] = G protein-coupled receptor (GPCR) small molecule agonists, calcium flux assay: HEK293 wild type cell line counter screen (AID 1920065)
# Summary of the method: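 Following 18 h incubation at 37 C/5% CO2, plates got calcium dye for 1 h; compounds, ATP or DMSO were then pinned in and fluorescence followed kinetically (480/540 nm).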
# [5] = p53 small molecule agonists, cell-based qHTS assay with human liver microsomes (AID 1963577);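 further: p53 response element beta-lactamase reporter cells with liver microsomes plus NADPH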
# Summary of the method: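 With metabolic activation: human liver microsomes (0.5 mg/mL final) plus NADPH (0.5 mg/mL final) added alongside compounds to p53RE-bla cells; 16 h 37 C exposure; beta-lactamase read by LiveBLAzer fluorescence.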
# [6] = p53 small molecule agonists, cell-based qHTS assay with rat liver microsomes (AID 1963578)
# Summary of the method: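 Metabolic activation by rat liver microsomes and NADPH, each 0.5 mg/mL final, added right after compounds to p53RE-bla reporter cells (4,000/well, plated 5 h earlier). 16 h at 37 C, then LiveBLAzer substrate for 2 h at room temperature in the dark; fluorescence read-out.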
# [7] = p53 small molecule agonists, cell-based qHTS assay with human liver microsomes: qHTS cell viability counter screen (AID 1963579); further: nearly all actives have a fitted effect of over 45% in size
# Summary of the method: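 Metabolic activation used human liver microsomes and NADPH, both 0.5 mg/mL final, over 16 hours at 37 C on p53RE-bla cells (4,000/well). Cytotoxicity measured by CellTiter-Glo luminescence, 30 min at room temperature.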
# [8] = p53 small molecule agonists, cell-based qHTS assay with rat liver microsomes: qHTS cell viability counter screen (AID 1963580); further: nearly all actives have a fitted effect of over 45% in size
# Summary of the method: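 Cytotoxicity counter screen: intracellular ATP measured by CellTiter-Glo luminescence in the same wells as the beta-lactamase reporter read, on HCT-116 p53RE-bla cells exposed 16 h at 37 C to compounds with rat liver microsomes and NADPH, each 0.5 mg/mL final.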
# [9] = p53 small molecule agonists, cell-based qHTS assay: qHTS cell viability counter screen (AID 1963581); further: nearly all actives have a fitted effect of over 45% in size
# Summary of the method: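 qHTS counter screen: 16 h compound exposure at 37 C of p53RE-bla HCT-116 cells (4,000 per well, seeded 5 h prior), cell viability by ATP luminescence.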
# [10] = p53 small molecule agonists, cell-based qHTS assay (AID 1963582; active means well fitted activation curve with a large enough effect in the signal ratio in the repeat runs, not every such curve was filed as active; the % refers to the signal ratio)
# Summary of the method: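 Measured: fluorescence from cleaved LiveBLAzer substrate. System: p53RE-bla cells, 16 h compound treatment at 37 C, 2 h substrate step at room temperature.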
# [11] = biological target: 5-hydroxytryptamine receptor 2A (Homo sapiens) (UniProt P28223); test: 5-hydroxytryptamine receptor 2A (HTR2A) small molecule antagonists, cell-based qHTS assay (AID 1963586); further: nearly all actives have a fitted effect of over 45% in size
# Summary of the method: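 CHO cells stably expressing human HTR2A were plated for 18 h at 37 C, then loaded with calcium dye for 1 h. Compounds were preincubated 5 min at room temperature before DOI (4 nM solution) was added. Kinetic fluorescence was read for 3 min.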
# [12] = biological target: 5-hydroxytryptamine receptor 2A (Homo sapiens) (UniProt P28223); test: 5-hydroxytryptamine receptor 2A (HTR2A) small molecule agonists, cell-based qHTS assay (AID 1963587); further: nearly all actives have a fitted effect of over 30% in size; further: potency means the concentration at half of the fitted maximal effect
# Summary of the method: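 CHO cells stably expressing human HTR2A, plated 18 h, loaded with calcium dye 1 h at 37 C. Agonist mode: compounds added and intracellular calcium fluorescence recorded kinetically for 2 min at 1 sec intervals.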
# [13] = biological target: Muscarinic acetylcholine receptor M1 (Homo sapiens) (UniProt P11229); test: Cholinergic receptor muscarinic 1 (CHRM1) small molecule antagonists, cell-based qHTS assay (AID 1963588); further: nearly all actives have a fitted effect of over 40% in size; further: potency means the concentration at half of the fitted maximal effect
# Summary of the method: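 Compounds were tested at 15 concentrations in three independent runs. Dye-loaded CHRM1-CHO cells were exposed 5 min at room temperature before stimulation by acetylcholine added at 50nM. Intracellular calcium was read kinetically on FDSS for 3 min.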
# [14] = biological target: Muscarinic acetylcholine receptor M1 (Homo sapiens) (UniProt P11229); test: Cholinergic receptor muscarinic 1 (CHRM1) small molecule agonists, cell-based qHTS assay (AID 1963589); further: nearly all actives have a fitted effect of over 35% in size
# Summary of the method: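 Kinetic fluorescence (1 s intervals) of calcium-sensitive dye in human M1 CHO cells after compound addition; cells pre-incubated 18 h at 37 C/5% CO2 and dye-loaded 1 h.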
# [15] = cAMP Responsive Elements (CRE) small molecule agonists, cell-based qHTS assay (AID 1963590)
# Summary of the method: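 Test agents in DMSO were incubated 3 h at 37 C/5% CO2 with CRE-bla HEK 293T cells seeded 18 h earlier; LiveBLAzer B/G FRET substrate was added and read after 2 h at room temperature.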
# [16] = cAMP Responsive Elements (CRE) small molecule antagonists, cell-based qHTS assay (AID 1963591; active means well fitted inhibition curve with a large enough effect in the signal ratio in the repeat runs, not every such curve was filed as active; the % refers to the signal ratio)
# Summary of the method: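 Reporter line CRE-bla HEK 293T in dialyzed-FBS DMEM; cells preincubated 18 h, treated 3 h with compound plus NKH477 (0.25 uM final); LiveBLAzer FRET, 2 h RT.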
# [17] = biological target: Beta-2 adrenergic receptor (Homo sapiens) (UniProt P07550); test: Adrenergic beta2 receptor (ADRB2) small molecule antagonists, cell-based qHTS assay (AID 1963592); further: series mostly up to about 92 µM; nearly all actives have a fitted effect of over 50% in size
# Summary of the method: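 Assay format: CHO-ADRB2 cells, 18-20hr seeding at 37C/5% CO2, then compound plus 1nM isoproterenol agonist mix for 0.5hr RT. Homogeneous time-resolved fluorescence cAMP detection after 1hr, expressed as 665/615 nm ratio.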
# [18] = biological target: D(2) dopamine receptor (Homo sapiens) (UniProt P14416); test: Dopamine D2 receptor (DRD2) small molecule antagonists, cell-based qHTS assay (AID 1963595; active means well fitted inhibition curve with a large enough effect in the signal ratio in the repeat runs, with a control signal flat; the % refers to the signal ratio)
# Summary of the method: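 Readout: HTRF cAMP, cAMP-d2 competing with cellular cAMP for anti-cAMP cryptate, read after 1 h. Cells: DRD2-HEK293. Conditions: 0.1 mM Ro20-1724, 12 nM quinpirole, 200 nM NKH477, 30 min RT.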
# [19] = biological target: Beta-2 adrenergic receptor (Homo sapiens) (UniProt P07550); test: Adrenergic beta2 receptor (ADRB2) small molecule agonists, cell-based qHTS assay (AID 1963593);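 further: CHO cells stably overexpressing human ADRB2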
# Summary of the method: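 CHO cells stably over-expressing ADRB2 were plated overnight at 37C, then dosed with compounds plus a stimulation mix containing 100uM IBMX and 25uM Ro-20-1724 for 0.5hr at room temperature. cAMP was measured by HTRF competition, 1hr.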
# [20] = biological target: D(2) dopamine receptor (Homo sapiens) (UniProt P14416); test: Dopamine D2 receptor (DRD2) small molecule agonists, cell-based qHTS assay (AID 1963594); further: nearly all actives have a fitted effect of over 35% in size
# Summary of the method: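 HEK293 cells stably expressing human DRD2, pre-treated with PDE inhibitor Ro20-1724 (0.1 mM final) and compound 10 min at room temperature, then stimulated with NKH477 (200nM […]) for 30 min. cAMP read by HTRF (665/620 nm).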
# Gonadotropin-releasing hormone receptor (Homo sapiens), sequence (P30968 whole entry, looked up): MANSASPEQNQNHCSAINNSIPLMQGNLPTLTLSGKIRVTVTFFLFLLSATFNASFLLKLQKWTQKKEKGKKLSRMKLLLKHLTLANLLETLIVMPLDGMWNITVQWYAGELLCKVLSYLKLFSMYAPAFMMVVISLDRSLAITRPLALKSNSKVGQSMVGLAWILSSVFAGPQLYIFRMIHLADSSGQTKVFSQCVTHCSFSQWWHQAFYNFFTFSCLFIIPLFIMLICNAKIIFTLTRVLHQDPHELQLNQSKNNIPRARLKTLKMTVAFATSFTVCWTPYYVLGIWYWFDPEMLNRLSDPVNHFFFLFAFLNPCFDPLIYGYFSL
# KiSS-1 receptor (Homo sapiens), sequence (Q969F8 whole entry, looked up): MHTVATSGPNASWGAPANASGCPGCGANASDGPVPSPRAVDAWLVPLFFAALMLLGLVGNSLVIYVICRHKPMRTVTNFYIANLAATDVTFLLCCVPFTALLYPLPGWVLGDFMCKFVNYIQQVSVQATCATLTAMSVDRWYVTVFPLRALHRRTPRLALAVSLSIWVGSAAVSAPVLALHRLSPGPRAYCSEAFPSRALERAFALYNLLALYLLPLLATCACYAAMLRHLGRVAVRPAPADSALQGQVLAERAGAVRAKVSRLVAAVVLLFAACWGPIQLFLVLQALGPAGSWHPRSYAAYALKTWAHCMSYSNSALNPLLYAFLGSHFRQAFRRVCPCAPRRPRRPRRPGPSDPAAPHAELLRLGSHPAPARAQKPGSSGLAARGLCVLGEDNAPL
# 5-hydroxytryptamine receptor 2A (Homo sapiens), sequence (P28223 whole entry, looked up): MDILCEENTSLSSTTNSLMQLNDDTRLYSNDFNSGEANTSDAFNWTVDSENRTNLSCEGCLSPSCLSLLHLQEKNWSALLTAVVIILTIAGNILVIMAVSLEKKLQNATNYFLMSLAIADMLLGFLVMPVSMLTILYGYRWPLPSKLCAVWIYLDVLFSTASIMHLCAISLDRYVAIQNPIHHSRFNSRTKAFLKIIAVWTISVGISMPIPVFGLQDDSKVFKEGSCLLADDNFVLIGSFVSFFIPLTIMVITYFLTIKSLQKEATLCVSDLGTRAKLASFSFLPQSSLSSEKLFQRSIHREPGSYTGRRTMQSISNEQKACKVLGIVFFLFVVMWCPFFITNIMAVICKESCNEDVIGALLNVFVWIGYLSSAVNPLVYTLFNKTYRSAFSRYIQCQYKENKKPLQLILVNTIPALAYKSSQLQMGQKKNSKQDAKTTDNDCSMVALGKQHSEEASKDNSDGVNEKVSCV
# Beta-2 adrenergic receptor (Homo sapiens), sequence (P07550 whole entry, looked up): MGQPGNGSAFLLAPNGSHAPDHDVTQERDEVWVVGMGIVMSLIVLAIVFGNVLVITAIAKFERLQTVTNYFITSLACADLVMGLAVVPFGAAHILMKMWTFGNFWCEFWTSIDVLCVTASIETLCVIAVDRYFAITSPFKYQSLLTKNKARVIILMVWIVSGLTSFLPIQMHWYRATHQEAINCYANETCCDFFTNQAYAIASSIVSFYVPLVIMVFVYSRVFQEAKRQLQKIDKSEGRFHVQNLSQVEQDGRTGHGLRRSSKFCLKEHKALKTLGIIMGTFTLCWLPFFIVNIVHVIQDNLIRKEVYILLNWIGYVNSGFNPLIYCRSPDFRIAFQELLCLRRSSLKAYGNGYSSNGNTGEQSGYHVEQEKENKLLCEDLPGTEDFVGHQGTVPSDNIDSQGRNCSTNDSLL
# Muscarinic acetylcholine receptor M1 (Homo sapiens), sequence (P11229 whole entry, looked up): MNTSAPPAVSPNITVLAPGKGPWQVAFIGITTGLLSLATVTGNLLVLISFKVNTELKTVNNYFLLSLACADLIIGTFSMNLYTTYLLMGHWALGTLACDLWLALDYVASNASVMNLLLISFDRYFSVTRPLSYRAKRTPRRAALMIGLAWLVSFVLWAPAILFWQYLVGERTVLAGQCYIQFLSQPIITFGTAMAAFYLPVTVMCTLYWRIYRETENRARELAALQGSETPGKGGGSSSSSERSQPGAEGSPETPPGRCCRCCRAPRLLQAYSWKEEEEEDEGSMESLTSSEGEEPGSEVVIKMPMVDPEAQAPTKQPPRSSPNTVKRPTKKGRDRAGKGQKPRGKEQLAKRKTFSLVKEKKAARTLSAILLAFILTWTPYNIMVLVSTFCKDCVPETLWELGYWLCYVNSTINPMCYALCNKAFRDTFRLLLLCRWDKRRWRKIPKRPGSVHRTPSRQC
# D(2) dopamine receptor (Homo sapiens), sequence (P14416 whole entry, looked up): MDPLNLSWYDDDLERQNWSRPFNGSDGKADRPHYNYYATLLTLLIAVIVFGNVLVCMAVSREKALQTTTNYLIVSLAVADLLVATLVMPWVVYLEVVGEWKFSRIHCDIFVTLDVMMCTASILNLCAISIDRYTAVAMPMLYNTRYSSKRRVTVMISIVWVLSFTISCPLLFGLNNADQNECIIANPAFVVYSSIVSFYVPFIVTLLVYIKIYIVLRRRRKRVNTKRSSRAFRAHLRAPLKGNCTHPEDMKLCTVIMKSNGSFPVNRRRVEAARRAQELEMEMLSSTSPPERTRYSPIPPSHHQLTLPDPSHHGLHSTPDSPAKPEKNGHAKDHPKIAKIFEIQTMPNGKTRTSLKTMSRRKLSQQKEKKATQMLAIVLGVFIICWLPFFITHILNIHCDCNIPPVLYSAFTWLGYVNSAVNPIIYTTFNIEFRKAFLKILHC
Structure (SMILES),Potency [1],Potency [2],Potency [3],Potency [4],Potency [5],Potency [6],Potency [7],Potency [8],Potency [9],Potency [10],Potency [11],Potency [12],Potency [13],Potency [14],Potency [15],Potency [16],Potency [17],Potency [18],Potency [19],Potency [20]
c1ccc2scnc2c1,inactive,inactive,inactive,inactive,inactive,inactive,inactive,inactive,inactive,inactive,inactive,inactive,inactive,inactive,inactive,inactive,inactive,inactive,,
O=C=NCCCCCCN=C=O,inactive,inactive,inactive,inactive,inactive,inactive,inactive,inactive,inactive,inactive,inactive,inactive,inactive and 27 µM (active),inactive,inactive,inactive,inactive,inactive,inactive,inactive
Nc1ccc(Cl)cc1Cl,inactive,inactive,inactive,inactive,inactive,inactive,inactive,inactive,inactive,inactive,inactive,inactive,inactive,inactive,inactive,inactive,inactive,inactive,,inactive
CCCCCCCCCCCCCC(=O)OC(C)C,inactive,inactive,inactive,inactive,inactive,inactive,inactive,inactive,inactive,inactive,inactive,inactive,inactive,inactive,inactive,inactive,inactive,inactive,inactive,
Nc1cc([N+](=O)[O-])ccc1C(=O)O,inactive,inactive,inactive,inactive,inactive,inactive,inactive,inactive,inactive,inactive,inactive,inactive,inactive,inactive,inactive,inactive,inactive,inactive,,inactive
CC(=O)CCC=C(C)C,inactive,inactive,inactive,inactive,inactive,inactive,inactive,inactive,inactive,,inactive,inactive,inactive,inactive,inactive,inactive,inactive,inactive,inactive,inactive
CCCCCCCC(=O)OCC(O)CO (stereo not drawn),inactive,inactive,inactive,inactive,inactive,inactive,inactive,inactive,inactive,inactive,inactive,inactive,inactive,inactive,,inactive,inactive,inactive,inactive,inactive
O=C(/C=C/C=C/c1ccc2c(c1)OCO2)N1CCCCC1,inactive and 2.73 µM (active),inactive,inactive,inactive,inactive,inactive,inactive,inactive,inactive,inactive,,6.18 µM (active) and inactive,inactive,inactive,inactive,inactive,inactive,inactive,,inactive
Brc1nc2ccccc2s1,inactive,inactive,inactive,inactive,inactive,inactive,inactive,inactive,inactive,inactive,inactive,inactive,,inactive,inactive,inactive,inactive,inactive,inactive,inactive
Fc1ccc(Br)cc1,inactive,inactive,inactive,inactive,inactive,inactive,inactive,inactive,,inactive,inactive,inactive,inactive,inactive,inactive,inactive,inactive,inactive,inactive,inactive
CC1=C(/C=C/C(C)=C/C=C/C(C)=C/C(=O)O)C(C)(C)CCC1,68.7 µM (active) and 68.5 µM (active) and 23.7 µM (active),,inactive,inactive,inactive,inactive,inactive,inactive,inactive,inactive,,,,,inactive,inactive,inactive,inactive,inactive,inactive
CCCCCCCCCCCCc1ccccc1,,inactive,inactive,inactive,inactive,inactive,inactive,inactive,,inactive,inactive,inactive,inactive,inactive,,inactive,inactive,inactive,inactive,inactive
CCCCCCCCCCCO,inactive,inactive,inactive,inactive,,inactive,inactive,inactive,inactive,inactive,inactive,inactive,inactive,inactive,inactive,inactive,inactive,inactive,,inactive
O=C(O)c1cccnc1,,inactive,inactive,inactive,,,,,,,,,,,inactive,inactive,,inactive,inactive,inactive
C=CC(=O)NC(C)(C)CS(=O)(=O)O,inactive,inactive,inactive,inactive,inactive,inactive,,inactive,,inactive,inactive,inactive,inactive,inactive,inactive,inactive,inactive,inactive,inactive,inactive
C/C=C/C=C/C(=O)O,,,inactive,inactive,,,inactive,inactive,inactive,,inactive,inactive,inactive,inactive,inactive,inactive,inactive,inactive,,
